High-throughput results as filed in PubChem.
IL1B secr inh = blocks inflammasome-driven IL-1 beta release | THP-1 LPS/ATP IL-1B secretion, AlphaLISA, 16 h; active compounds read low | activity change, % at 57.5 µM | hit rate 4.7% among 360,000 | AID 743279; in the data active = activity change below about -50%; inconclusive = mostly about -30% to -49%
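Secreted IL-1B measured by AlphaLISA bead assay after 16 h compound exposure of THP-1 cells; compounds (final up to 57.5 uM) added 1 h before LPS (250 ng/mL) and ATP (1.25 mM) stimulation; lower signal means less secretion.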
HT1080NT lethal = kills 2HG-producing HT-1080-NT fibrosarcoma cells. HT-1080-NT fibrosarcoma viability, CellTiter-Glo ATP luminescence, 48 h. Potency, µM (series often up to 46.1 µM), for inactives: at the highest dose activity, negative = less viability, most hits filed as cytotoxic. hit rate 1.6% among 360,000. AID 686970;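 also: NT is the 2HG producing partner of a matched IDH1 knockdown line; potency is read from the fitted curve at half-maximal effect; 0% = DMSO-treated cells and -100% = media-only wells without cells; nearly all actives have a fitted effect of over 55% in size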
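750 cells/well, RPMI + 5% FBS; 2 h settle, compound pin-transfer, 48 h at 37 degrees C. CellTiter-Glo 10 min RT, luminescence. Normalized to DMSO and media-only wells.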
HT1080 IDH1KD tx = kills HT-1080 cells with IDH1 knockdown; HT-1080 IDH1 knockdown viability, ATP luminescence, 48 h; AID 686971; Potency, µM (doses to about 46.1 µM), without a hit: at the highest dose activity, negative = toxicity, hits mostly cytotoxic; hit rate 2% among 360,000;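 also: potency is read from the fitted curve at half-maximal effect; 0% = DMSO wells and -100% = cell-free medium wells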
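% activity derives from luminescence (CellTiter-Glo), normalised to DMSO and no-cell wells. HT-1080-IDH1KD cells, 750/well, had 48 h compound exposure at 37 °C.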
ELG1 repair inh = blocks ELG1-dependent DNA repair in HEK293T cells | HEK293T ELG1-luciferase reporter, luminescence, 16 h; DNA damage induced by 5-fluorouridine | Potency, µM (highest dose often 46.1 µM), without a hit: at the top dose activity change, negative = inhibition, most hits filed as inhibitors | hit rate 2.3% among 330,000; also: potency is read from the fitted curve at half-maximal effect; nearly all actives have a fitted effect of over 55% in size
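Step one: seed 2,000 cells per well. Step two: pin-transfer compound or DMSO alongside 5-fluorouridine. Step three: incubate 16 hr, 37 °C, 5% CO2. Step four: add ONE-Glo, wait 30 min, read luminescence.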
TDP1 cell noCPT = qHTS for Inhibitors of human tyrosyl-DNA phosphodiesterase 1 (TDP1): qHTS in cells in absence of CPT | hit rate 15% among 420,000 | DT40 Tdp1-/- hTDP1 cells, no CPT, ATP luminescence, 48 h | AID 686978, 2013 | Potency, µM (highest dose often 46.2 µM), inactives show top-dose activity change, negative = growth inhibition, most hits filed as inhibitors; also: potency is read from the fitted curve at half-maximal effect; nearly all actives have a fitted effect of over 55% in size
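Cells were dispensed at 400 per well, compounds added by pin tool, plates incubated ≥48 hr at 37 °C, then CellTiter-Glo added for 30 min at room temperature before luminescence reading. Line: DT40 Tdp1-/- complemented with hTDP1; camptothecin omitted.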
TDP1 cell CPT = growth inhibition of DT40 Tdp1-/-;hTDP1 cells with camptothecin (screen for TDP1 inhibitors). chicken DT40 Tdp1-/-;hTDP1 cells + 20 nM CPT, ATP luminescence, 48 h. hit rate 12% among 420,000. Potency, µM (titrated, usually from 46.2 µM), for inactives: at the top dose activity change, negative = growth inhibition, most hits filed as inhibitors; also: potency is read from the fitted curve at half-maximal effect; nearly all actives have a fitted effect of over 55% in size
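Chicken DT40 Tdp1-/- cells complemented with human TDP1, 400 cells/well, exposed to compounds plus 20 nM camptothecin for at least 48 h at 37 C; viability read as ATP content by CellTiter-Glo luminescence.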
An asterisk follows results filed as active; ? = inconclusive; · = not tested or not shown; ! = a repeat was not active; [ ] = another dose, or the depositor's remark. Shown are actives, neighbours in structure and some others; about 19% of the full set was active somewhere. Unless noted, calls follow the shape of the dose curve; as a rule, active = well fitted curve in the direction sought with a large enough effect; inconclusive = small, poorly fitted or top-dose-only effect, or another doubt; inactive = no such curve, though single readings can be large; an effect the other way counts as inactive or inconclusive. Unless noted, % is scaled to controls: 0 for no effect and ±100 for the full control effect.

SMILES | IL1B secr inh | HT1080NT lethal | HT1080 IDH1KD tx | ELG1 repair inh | TDP1 cell noCPT | TDP1 cell CPT
CCn1nc(C)cc1C(=O)NC1CCCc2c1cnn2-c1cc(F)cc(F)c1 (centres undefined) | 7.5 | -3.3% | -4.1% | -24.9% | 18.4µM* | ?
CCOC(=O)N1CCN(Cc2nc3cc(NC(=O)c4ccc(F)cc4)ccc3n2C(C)C)CC1 | · | · | · | · | 1.03µM* | 0.92µM*
O=C(NCC(=O)N1CC=C(c2ccccc2)CC1)c1ccc(OC(F)F)cc1 | 25.3 | ? | -16.3% | ? | 7.31µM* | 7.31µM*
O=C(Nc1ccc(N2CCCC2)cc1)C(Cl)c1ccccc1 (centres undefined) | 23.3 | -5.9% | -11.8% | ? | 13µM* | 8.2µM*
CC(C)[C@H](NC(=O)[C@@H]1CSC2c3ccccc3C(=O)N21)C(=O)NCc1ccncc1 (some centres undefined) | 2.3 | 1.7% | 3.3% | ? | -0.8% | -5.9%
c1ccc(CNc2cccnc2)cc1 | -13.8 | -1.6% | 1.0% | · | -26.4% | -5.8%
O=C(NCc1ccccc1)C(=O)NCC(c1ccco1)S(=O)(=O)c1ccccc1 (centres undefined) | · | · | · | · | -20.2% | -4.8%
CCOc1ccc(C(=O)c2oc3ccccc3c2NC(=O)Cc2coc3cc(C)cc(C)c23)cc1 | · | · | · | · | -2.9% | -2.7%
CC(C)(C)c1ccc(OCCC(=O)OCC(=O)NC2CCCCC2)cc1 | -5.6 | 4.1% | 11.6% | -1.6% | -6.7% | -1.4%
CCN(CCS(=O)(=O)c1ccc(Cl)cc1)Cc1nc2ccccc2c(=O)[nH]1 | 3.9 | 1.5% | -1.4% | ? | 1.9% | -10.3%
O=C(Nc1ccccc1)OCC1COC(c2ccccc2)(c2ccccc2)O1 (centres undefined) | -69.0* | -0.8% | 10.7% | · | -2.4% | 1.5%
O=C(Cc1ccccc1)NS(=O)(=O)c1ccccc1 | 32.3 | ? | 3.7% | · | -12.6% | -11.0%
Cc1cc(C)c2c(NC(=O)c3ccccc3Cl)c(C(=O)Nc3ccc(C)c(C)c3)sc2n1 | · | · | · | · | 16.4µM* | 8.2µM*
Cc1cc(N2CCCCC2)nc(NCc2ccccc2)n1 | -99.0* | -16.4% | ? | ? | 7.31µM* | 10.3µM*
C=CC1C(N2CCOCC2)C(C)(C)S1(=O)=O (centres undefined) | 0.0 | 16.0% | 13.9% | 1.8% | ? | 23.1µM*
COc1ccc(CCNC(=O)c2ccc3c(c2)NC(=O)CS3)cc1OC | 16.4 | -0.7% | 2.9% | 4.0% | -4.5% | -29.0%
Cc1ccc2nc(NCCCO)nc(-c3ccccc3)c2c1 | -3.6 | ? | ? | -12.0% | 11.6µM* | 13µM*
CCOC(=O)c1c(C)oc2nc(C)nc(N(C)Cc3ccccc3)c12 | · | · | · | · | 23.1µM* | 18.4µM*
COCCNC(=O)CCc1c(C)n(C)c2cc(-c3cc(OC)c(OC)c(OC)c3)nn2c1=O | · | · | · | · | 0.6% | -5.9%
C[C@H]1CN(c2ccccc2)C(=O)[C@@H]1CC(=O)Nc1ccc(Br)cc1 | -7.7 | -4.5% | -3.3% | · | ? | ?
CCOC(=O)[C@]12CCCC=C1N(CCC1=CCCCC1)C(=O)[C@H](CC(=O)NCC1CCCCC1)C2 | ? | ? | 23.1µM* | · | ? | ?
Nc1nc2c(Cl)ccc(Cl)c2s1 | 0.4 | -0.6% | -8.6% | 22.8% | -13.9% | 5.3%
CCOC(=O)c1c(C)oc2nc(C)nc(N3CCN(c4ccccc4)CC3)c12 | · | · | · | · | 14.6µM* | 9.2µM*
COCCN(C(=O)c1cc(-c2ccco2)nc2ccccc12)c1c(N)n(Cc2ccccc2)c(=O)[nH]c1=O | 12.6 | 8.8% | -1.2% | 23.0% | ? | 1.8%
Cc1ccc(NC(=O)COC(=O)c2ccc(CN3CCCC3=O)cc2)c(Cl)c1 | 7.5 | 0.0% | 1.9% | 10.6% | 3.2% | 17.7%
SMILES | IL1B secr inh | HT1080NT lethal | HT1080 IDH1KD tx | ELG1 repair inh | TDP1 cell noCPT | TDP1 cell CPT
O=C(NCC1COc2ccccc2O1)c1ccc(NC(=O)C(c2ccccc2)c2ccccc2)cc1 (centres undefined) | 8.6 | ? | -11.0% | ? | 9.2µM* | 18.4µM*
CC(C)c1ccc(CN(Cc2ccco2)c2cnc(S(C)(=O)=O)nc2C(=O)Nc2ccc(F)cc2)cc1 | · | · | · | · | 20.6µM* | ?
Cc1[nH]n(-c2ccccc2)c(=O)c1C(C[N+](=O)[O-])c1ccc(Cl)cc1 (centres undefined) | -13.7 | ? | -21.9% | -7.0% | 4.11µM* | 3.26µM*
COc1ccccc1CNc1ncccn1 | 4.1 | 10.5% | 9.1% | 3.6% | -0.4% | 23.3%
CCC1CN(C(=O)N2CCC(C(=O)NCCN(C)C)CC2)c2ccccc2O1 (centres undefined) | · | · | · | · | -6.9% | 2.4%
Cc1ccc(S(=O)(=O)Oc2ccccc2/C=C2/SC(=O)NC2=O)cc1 | 29.1 | -22.7% | -18.9% | ? | 0.1% | 3.3%
COc1cc(OC)cc(C(=O)Nc2ccc3c(c2)CCCN3C(=O)c2cccs2)c1 | -16.1 | ? | ? | ? | 23.1µM*! | 18.4µM*
O=C(Nc1ccccn1)c1ccc(-c2ccccc2)cc1 | -58.8* | ? | ? | ? | ? | 9.3%
CCOC(=O)C1=CCN(S(=O)(=O)c2ccccc2)C1c1ccc(Cl)cc1 (centres undefined) | 4.5 | -9.9% | -12.8% | · | ? | -25.1%
CC1CCN(c2nc3ccccn3c(=O)c2C=O)CC1 | 33.5 | 3.8% | -6.2% | 9.7% | 0.0% | -13.0%
CCOc1ccccc1CN1CCNC(=O)C1CC(=O)NC1CCCCCCC1 (centres undefined) | -22.0 | -1.8% | -1.4% | · | ? | 29.1µM*
COc1ccc(S(=O)(=O)Nc2c(C)cc(C)cc2C)c2cccnc12 | -0.5 | -5.4% | -6.7% | -6.0% | -16.6% | -20.1%
COc1ccc(CCNC(=S)NC2CCN(Cc3ccccc3)CC2)cc1 | ? | -1.6% | -7.2% | 0.0% | 23.1µM* | ?
CN(C)c1ccc(C(=O)OCC(=O)NC2CCCCCC2)cc1 | 0.7 | 5.9% | 0.3% | -17.5% | ? | -28.5%
CC(OC(=O)Cc1n[nH]c(=O)c2ccccc12)C(=O)Nc1cc(Cl)cc(Cl)c1 (centres undefined) | 33.3 | -22.1% | -15.4% | -27.0% | 23.1µM* | ?
COc1ccc(N(C(=O)c2snc(C(N)=O)c2N)C(C(=O)NC2CCCC2)c2cc(OC)ccc2OC)c(OC)c1 (centres undefined) | -25.1 | -27.5% | -4.8% | 3.5% | 29.1µM* | 23.1µM*
O=C(c1ccc2c(c1)N(Cc1ccccc1F)C(=O)c1ccccc1S2=O)N1CCOCC1 (centres undefined) | · | · | · | · | -3.2% | -8.3%
